From PubChem BioAssay
NPC1 promoter act: NPC1 promoter activation; Huh7 NPC1 promoter luciferase reporter, 24 h; Potency, µM (titrated, usually from 9.22 µM), for inactives: top-dose activation, hits mostly activators; 2.4% of 320,000 active; AID 485313; also: % of control where 0% means no effect; nearly all actives have a fitted effect of over 60% in size
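Compounds in DMSO were transferred onto Huh7 NPC1-luciferase reporter cells pre-incubated 2 h; after 24 h at 37 °C, Amplite reagent was dispensed and luminescence recorded 10 min later.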
ELG1 genotoxic: induces genotoxicity in HEK293T cells with luciferase-tagged ELG1 | 1.3% of 330,000 active | AID 504466 | Potency, µM (top dose mostly 46 µM), for the others: at the top dose activity change, positive = activation, hits mostly activators | HEK293T ELG1-luciferase reporter, luminescence, 16 h; also: % of control where 0% means no effect; nearly all actives have a fitted effect of over 60% in size
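Cells (2,000/well) expressing the ELG1-luciferase fusion are dosed by pin tool and kept 16 hr at 37 °C, 5% CO2. Signal comes from ONE-Glo luciferase reagent after 30 min at room temperature.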
ELG1 repair inh: inhibitors of ELG1-dependent DNA repair in HEK293T cells. 2.3% of 330,000 active. Potency, µM (highest dose often 46.1 µM), without a hit: top-dose activity change, negative = inhibition, usual class: inhibitors. HEK293T ELG1-luciferase reporter, luminescence, 16 h; DNA damage induced by 5-fluorouridine; also: % is scaled to controls: 0 for no effect and ±100 for the full control effect; nearly all actives have a fitted effect of over 55% in size
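Cells (2,000 per well) received 5-fluorouridine plus test compound or DMSO and were incubated 16 hr at 37 °C, 5% CO2. Luciferase activity was read by luminescence 30 min after ONE-Glo addition; signal suppression marked inhibition of damage-induced ELG1 function.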
Rab9 prom act: Rab9 promoter activation. Huh7 Rab9 promoter-luciferase reporter, luminescence, 24 h. Potency, µM (top dose mostly 9.22 µM), for inactives: at the top dose activation, negative = inhibition, actives largely listed as activators. 2.8% of 320,000 active. AID 485297; also: % of control where 0% means no effect; nearly all actives have a fitted effect of over 60% in size
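Huh7 reporter line, Rab9 promoter upstream of luciferase. Compound exposure 24 h at 37 °C in reduced-serum medium with 10% FBS. Read-out: luminescence.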
SMN2 splice up: enhancers of SMN2 splice variant expression; HEK293 SMN2-luciferase splicing reporter, luminescence, 30-36 h; Potency, µM (series often up to 46.1 µM), inactives show top-dose activity change, positive = activation, hits mostly activators; 2.8% of 210,000 active; AID 1458; also: % of control where 0% means no effect; nearly all actives have a fitted effect of over 55% in size
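HEK293 cells carry an SMN2 […]–luciferase reporter in which exon 7 inclusion puts luciferase in frame. Cells were plated 10-12 h before compound addition, then incubated 30-36 h at 37C. ONE-Glo luminescence was read; sodium butyrate at 4.5 mM final served as control.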
FLuc modulator: counter-screen for miR-21 project: firefly luciferase inhibitors or activators. P08659. purified FLuc, Km substrates, luminescence inhibition. Potency, µM (top dose mostly 57.5 µM), for the others: top-dose activity change, negative = inhibition, usual class: inhibitors. 6.9% of 360,000 active. AID 588342;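 also: plate controls were vehicle for no effect and reference inhibitor for full effect; nearly all actives have a fitted effect of over 55% in size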
Target sequence (P08659 whole entry, looked up): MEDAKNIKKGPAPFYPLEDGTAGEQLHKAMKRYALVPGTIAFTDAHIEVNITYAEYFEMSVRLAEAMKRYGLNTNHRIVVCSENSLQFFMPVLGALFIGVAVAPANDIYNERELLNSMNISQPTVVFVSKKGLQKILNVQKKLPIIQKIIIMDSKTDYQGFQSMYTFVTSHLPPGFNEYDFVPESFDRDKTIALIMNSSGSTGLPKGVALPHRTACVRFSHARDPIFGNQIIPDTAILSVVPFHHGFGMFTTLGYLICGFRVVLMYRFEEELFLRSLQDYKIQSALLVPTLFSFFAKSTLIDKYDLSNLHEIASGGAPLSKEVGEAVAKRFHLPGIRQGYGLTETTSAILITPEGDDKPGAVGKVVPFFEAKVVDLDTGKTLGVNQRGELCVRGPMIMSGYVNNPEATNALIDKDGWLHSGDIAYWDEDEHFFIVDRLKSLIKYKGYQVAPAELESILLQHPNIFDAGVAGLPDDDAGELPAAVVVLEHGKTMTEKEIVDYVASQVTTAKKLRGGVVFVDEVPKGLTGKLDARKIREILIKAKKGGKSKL
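Biochemical qHTS of compounds, final roughly 60 µM downward over six points, against 10 nM purified firefly luciferase using Km concentrations of substrates (10 uM D-luciferin, 10 uM ATP) in Tris acetate pH 7.5 buffer; luminescence output.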
* hit, by the source's call; ? = inconclusive; nt = no result given; [ ] = dose if it differs, or a comment. Compounds with a hit are over-represented: about 9.2% of the library has one in this group of screens. Calls follow the shape of the dose curve; as a rule, active = well fitted curve in the direction sought with a large enough effect; inconclusive = small, poorly fitted or top-dose-only effect, or another doubt; inactive = no such curve, though single readings can be large; an effect the other way counts as inactive or inconclusive. Potency is read from the fitted curve at half-maximal effect.

SMILES	NPC1 promoter act	ELG1 genotoxic	ELG1 repair inh	Rab9 prom act	SMN2 splice up	FLuc modulator
COC(=O)CN1C(=O)S/C(=C/c2ccc(N3CCCCC3)o2)C1=O	24%	15%	?	?	-12%	19µM*
Cc1ccc(OCC(=O)Nc2ccc(C)c(F)c2)c([N+](=O)[O-])n1	2.2µM*	?	?	2µM*	nt	9.5µM*
Cc1occc1-c1nc(-c2ccncc2)no1	13%	18µM*	?	10%	?	?
COc1ccc(/C(N)=N/OC(=O)c2cc(-c3ccccc3)nc3ccccc23)cc1	2%	-3%	7%	-1%	-16%	?
CCN(CC(=O)Nc1ccccc1C(F)(F)F)C(=O)C1=COCCO1	1%	0%	9%	-2%	nt	4%
O=C(CN1c2cccc3cccc(c23)S1(=O)=O)NCc1ccc(Cl)cc1	-7%	-3%	?	7%	nt	nt
Cc1cc(OCC(=O)Nc2ccc(N3CCCC3)cc2)cc(C)c1Cl	-2%	-3%	-5%	2%	-11%	2%
Cc1ccc(C(=O)Nc2nnc(NC(=S)Nc3ccccc3)s2)cc1	24%	7%	?	26%	nt	19µM*
O=C(NCC(O)c1ccccc1)c1cccs1 (stereo not given)	2.5µM*	?	?	?	nt	17µM*
O=c1c2sc(-c3ccccc3)cc2nc2n1CCC2	0.56µM*	?	?	0.45µM*	2.2µM*	1.3µM*
COc1ccc(OCc2nc3ccc(S(=O)(=O)Nc4ccccc4Cl)cc3[nH]2)cc1	-1%	-2%	-21%	0%	-36%	-1%
COc1cccc(N(CC(=O)NCC2CCCO2)C(=O)CCC(=O)Nc2nccs2)c1 (stereo not given)	1%	0%	-3%	-9%	nt	4%
C[C@H](NC(=O)CNC(=O)[C@@H](NC(=O)[C@H](Cc1ccccc1)NC(=O)CNC(=O)CNC(=O)[C@@H](N)Cc1ccccc1)[C@@H](C)O)C(=O)N[C@@H](CCCN=C(N)N)C(=O)N[C@@H](CCCCN)C(=O)N[C@@H](CO)C(=O)N[C@@H](C)C(=O)N[C@@H](CCCN=C(N)N)C(=O)N[C@H](CN)CCCCN	nt	nt	nt	nt	10%	nt
O=C(/C=C/c1ccc2c(c1)OCO2)Nc1nncs1	2.2µM*	?	-2%	2µM*	nt	2.1µM*
COc1cc(/C=N/N2CCN(c3ccccc3OC)CC2)ccc1OC(C)=O	4%	9%	?	3%	nt	19µM*
Fc1cccc(NCc2cn3ccccc3n2)c1	1.8µM*	2.3µM*	?	0.79µM*	2.5µM*	9.5µM*
Cc1ccc(OCc2cc(C(=O)N3CCN(C4CCCCC4)CC3)no2)cc1C	25%	2%[9.26 µM]	?	29%	nt	?
Cn1c(SCC(=O)N2CCN(c3ccccc3)CC2)nnc1-c1c[nH]c2ccccc12	0%	-17%	10µM*	-5%	-56%	-3%
c1ccc(CCNc2nc(-c3ccncc3)nc3ccccc23)cc1	-23%	-16%	15µM*	-19%	nt	-1%
Cc1ccc(S(=O)(=O)N2CCOCC2)cc1NC(=O)COC(=O)CCOc1ccc(C(C)(C)C)cc1	0%	4%	15%	-9%	nt	3.8µM*
O=C(COC(=O)c1ccc(O)cc1)c1ccc2c(c1)OCCO2	3.5µM*	5.2µM*	?	4µM*	nt	1.2µM*
Cc1sc(NC(=O)/C=C/c2ccc3c(c2)OCO3)nc1-c1ccccc1	-21%	0%	8.2µM*	-24%	-56%	9.5µM*
Cc1cc(C=C2C(=O)c3ccccc3C2=O)c(C)n1-c1ccc(Cl)cc1	8%	4.6µM*	?	3%	-60%	0.67µM*
CCOC(=O)C(C)S(=O)(=O)c1ccc(C(F)(F)F)cn1 (stereo not given)	0%	-4%	?	-1%	9%	5%
O=C1C=C(Nc2ccc(O)cc2)C(=O)c2ccccc21	1%	?	?	?	nt	5.4µM*
SMILES	NPC1 promoter act	ELG1 genotoxic	ELG1 repair inh	Rab9 prom act	SMN2 splice up	FLuc modulator
CC(=O)c1cccc(Nc2ccc(-c3ccccc3F)nn2)c1	2.8µM*	13%	?	2.2µM*	11µM*	5.4µM*
CC(=O)Nc1ccc(S(=O)(=O)NC2=C(N3CCN(c4ccc(F)cc4)CC3)C(=O)c3ccccc3C2=O)cc1	-21%	-39%	8.2µM*	-33%	-7%	-10%
CCc1ccc2oc(-c3ccc(C)c(NC(=O)c4cc([N+](=O)[O-])ccc4N4CCOCC4)c3)nc2c1	nt	nt	nt	nt	16%	1.7µM*
O=C(Nc1cccc(Br)c1)c1ccc2c(c1)SC1=NS(=O)(=O)CCN12	8%	-1%	?	-2%	nt	1%
COc1cccc(-c2ccc(SCc3ccccn3)nn2)c1	3.5µM*	?	?	2.8µM*	11µM*	11µM*
O=C(N/N=C/c1ccncc1)c1cccs1	19%	?	?	10%	nt	?
COc1ccc(C(=O)Nc2ccc3nc(N4CCOCC4)sc3c2)cc1OC	2%	4%	?	0%	nt	?
CN=C1NN=C(c2cc(C)n(-c3c(C)n(C)n(-c4ccccc4)c3=O)c2C)CS1	0%	1%	9%	-3%	-2%	-1%
COc1ccccc1OCC(=O)Nc1nc(C)c(C)s1	2.8µM*	?	?	4µM*	nt	8.5µM*
Cc1cc(C)nc(N/N=C/c2ccc3c(c2)OCCO3)n1	14%	11%	?	?	22%	19µM*
O=C(NC1CCCCCCC1)c1ccc2c(c1)OCO2	0.79µM*	2.1µM*	?	0.4µM*	5µM*	3µM*
CC(C)[C@H](NS(=O)(=O)c1ccccc1)C(=O)OCC(=O)NC(=O)NC1CCCCC1	nt	-4%	16µM*	nt	nt	nt
O=C(NC1CCCCC1)C(=O)c1c[nH]c2ccccc12	?	15µM*	?	3.2µM*	nt	11µM*
COC1=C(c2ccccc2)C(=O)c2ccccc2C1=O	-1%	-8%	-11%	13%	-19%	-15%
Cc1ccc(-c2nnc(Nc3ccc(C(=O)N(C)C)cc3)c3ccccc23)cc1S(=O)(=O)NCC1CCCO1 (stereo not given)	2%	-5%	21µM*	15%	5%	11µM*
CCn1cc(C(=O)N2CCN(c3ccc(F)cc3)CC2)c(=O)c2cc(S(=O)(=O)N3CCOCC3)ccc21	nt	nt	nt	nt	-12%	3%
Clc1cccc(Cl)c1-c1noc(-c2ccno2)n1	-3%	3%	19%	-1%	nt	0%
COc1ccc([C@@H]2CC=C(C(=O)O)[C@H](c3ccc(Cl)cc3)N2S(=O)(=O)c2ccccc2C)cc1	-5%	0%	16%	-1%	nt	0%
CCCc1ccc(OCc2ccc(C(=O)N/N=C/c3cccnc3)o2)cc1	0.4µM*	0.82µM*	?	0.45µM*	nt	?
COc1ccc(/C=C/C(=O)CC(=O)/C=C/c2cccc(O)c2OC)cc1O	nt	nt	nt	nt	21%	nt
Cc1nn2c(=O)cc(COC(=O)c3cccc(NC(=O)c4ccc(C(C)(C)C)cc4)c3)nc2s1	nt	nt	nt	nt	nt	0.54µM*
O=C(/C=C/c1cccc([N+](=O)[O-])c1)N1CCN(c2ccccn2)CC1	-6%	?	-22%	0%	nt	-1%
CCOC(=O)c1[nH]c(C)c(C(=O)NCC2CCCO2)c1C (stereo not given)	1%	-4%	0.73µM*	5%	-16%	0%
CCc1ccc(C(=O)NNC(=O)c2ccc3c(=O)n4c(nc3c2)CCC4)cc1	-2%	-1%	11%	-1%	nt	-19%
